The source made the active and inactive calls. The calls were made as follows: active = hit-call score of the fitted dose curve at least 0.9, where 1 is the maximum; inactive = score below 0.9.

A short description of this experiment: APR_HepG2_MitoMass_1hr: Apredica 1-hour HepG2 Assay for Mitochondrial Mass (AID 2282674). As to conditions: high-content imaging, actives raise or lower the signal. On the procedure:
APR_HepG2_1hr is a cell-based, multiplexed-readout assay that uses HepG2, a human liver cell line, with measurements taken at 1 hour after chemical dosing in a 384-well plate.APR_HepG2_MitoMass_1hr is one of 10 assay component(s) measured or calculated from the APR_HepG2_1hr assay. It is designed to make measurements of cell phenotype, a form of morphology reporter, as detected with fluorescence intensity signals by HCS Fluorescent Imaging technology.Data from the assay component APR_HepG2_MitoMass_1hr was analyzed into 1 assay endpoint. This assay endpoint, APR_HepG2_MitoMass_1hr, was analyzed with bidirectional fitting relative to DMSO as the negative control and baseline of activity. Using a type of morphology reporter, gain or loss-of-signal activity can be used to understand changes in the signaling. Furthermore, this assay endpoint can be referred to as a primary readout, because this assay has produced multiple assay endpoints where this one serves a signaling function. To generalize the intended target to other relatable targets, this assay endpoint is annotated to the cell morphology intended target family, where the subfamily is organelle conformation.
Cells were treated with dimethyl sulfoxide (DMSO) as a solvent control at a final concentration of 0.5% v/v or with compounds in DMSO with a resulting final DMSO concentration of 0.5% v/v. Compound treatment was done at concentrations of 0.39, 0.78, 1.56, 3.12, 6.24, 12.5, 25, 50, 100, and 200 uM in duplicate on each plate. Cells were treated with compounds for 1, 24, or 72 hr. Carbonyl […] m-chloro-phenylhydrazone (CCCP) and taxol were used as positive controls for mitochondrial function and cytoskeletal stability, respectively; DMSO served as the negative control for this experiment. Cells were fixed by the direct addition of 50 uL formaldehyde in Hank's Balanced Salt Solution (HBSS) to a final concentration of 3.7%. After incubation in the fixation medium for 30 min at room temperature (293-298 K), cells were rinsed twice with HBSS and treated with cell permeabilization buffer (16 uL of 0.5% Triton X-100) for 10 min at room temperature (293-298 K) before labeling. For mitochondrial membrane potential and mitochondrial measurements, pre-fixed cells were incubated with 50 uL of MitoTracker Red CMXRos (Invitrogen) at a concentration of 250 nM for 30 min before fixation. In the remaining cases, post-fixed cells were labeled by incubation with a multiplexed mixture of primary antibodies in HBSS for 60 min at room temperature (293-298 K) to detect immunoreactivity of c-Jun (1:500), phospho-histone H3 (1:100), phospho-histone H2A.x (1:200), p53 (1:400), alpha-tubulin (1:200) and Hoechst 33342 (2 ug/mL). Cells were labeled for multiplexed imaging on two separate plates: a) Hoechst 33342, MitoTracker Red, phospho-histone H3, and alpha-tubulin, and b) Hoechst 33342, phospho-histone H2A.x, and c-Jun. A final rinse with HBSS (50 uL) was performed before analysis. The primary and secondary antibodies for the proteins were phospho-histone H3 (rabbit anti-phospho-histone H3 and FITC-donkey anti-rabbit IgG), phospho-histone H2A.x (mouse anti-phospho-histone H2A.x and FITC-donkey anti-mouse IgG), c-Jun (rabbit anti-phospho-c-Jun and Cy3-donkey anti-rabbit IgG), p53 (sheep anti-p53 and Cy5-donkey anti-sheep IgG), alpha-tubulin (mouse anti-alpha-tubulin and Cy5-donkey anti-mouse IgG). These antibodies are available as the CellCiphr HepG2 assay kit (Millipore).Digital images of each well were captured using a Cellomics ArrayScan VTI (Thermo Scientific Cellomics) (0.8 NA objective, 0.63x optical coupler, and XF-93 filter set) at 20x magnification. The images were acquired using the autofocus feature of the ArrayScan instrument, which entails the following steps. First, the camera focuses on channel 1 (Hoechst 33342), where nuclei are identified. Second, a Z offset of 1 um is used for capturing mitochondria (MitoTracker Red). Third, a Z offset of -2 um is used for capturing the cytoskeleton (tubulin). […]
For `Cc1nc(N(C)C)nc(OC(=O)N(C)C)c1C`, the molecule was classed as inactive.

Regarding `CCCCOCN(C(=O)CCl)c1c(CC)cccc1CC`, the call was inactive.

As for `Nc1c(Cl)c(F)nc(OCC(=O)O)c1Cl`, the molecule was classed as inactive.

Regarding `CC(C)NC(=O)N1CC(=O)N(c2cc(Cl)cc(Cl)c2)C1=O`, the molecule was classed as inactive.

As for `C=CCOC(=O)C(C)(C)OC(=O)c1cc(-n2c(=O)cc(C(F)(F)F)n(C)c2=O)ccc1Cl`, the call was inactive.

On to `OC(c1ccc(Cl)cc1)(c1ccc(Cl)cc1)C(Cl)(Cl)Cl`, for which the result was inactive.

Regarding `CCCC(=NOCC)C1=C(O)CC(CC(C)SCC)CC1=O` (stereo not given), the molecule was classed as inactive.

Consider `CC(C)N1C(=O)N(c2ccccc2)CSC1=NC(C)(C)C`, for which the molecule was called inactive.

For `CCOC(=O)C(C)OC(=O)c1cc(Oc2ccc(C(F)(F)F)cc2Cl)ccc1[N+](=O)[O-]` (stereo not given), the outcome was inactive.

For `CCSC(=O)N1CCCCCC1`, the result was inactive.

In the case of `COc1ccc(-c2ccccc2)cc1NNC(=O)OC(C)C`, the call was inactive.

On to `CCCN(CC)CC1COC2(CCC(C(C)(C)C)CC2)O1` (stereo not given), for which the molecule was called inactive.

For `COP(=S)(OC)Oc1ccc([N+](=O)[O-])c(C)c1`, the molecule was classed as inactive.

Take `COc1cc(Cl)c(OC)cc1Cl`: the call was inactive.

Regarding `CC1(C)C(C=C(Cl)Cl)C1C(=O)OC(C#N)c1cccc(Oc2ccccc2)c1` (stereo not given), the molecule was classed as inactive.

On to `COCc1cnc(C2=NC(C)(C(C)C)C(=O)N2)c(C(=O)O)c1` (stereo not given), for which the molecule was classed as inactive.

In the case of `CCCCC(O)(Cn1cncn1)c1ccc(Cl)cc1Cl` (stereo not given), the call was inactive.

As for `Nc1cnn(-c2ccccc2)c(=O)c1Cl`, the result was inactive.

In the case of `Cc1c(COC(=O)[C@@H]2[C@H](/C=C(\Cl)C(F)(F)F)C2(C)C)cccc1-c1ccccc1`, the molecule was called inactive.

On to `CNC(=O)N(C)c1nnc(C(C)(C)C)s1`, for which the result was inactive.

In the case of `CC(C)Oc1cccc(NC(=O)c2ccccc2C(F)(F)F)c1`, the molecule was classed as inactive.

Regarding `COP(=O)(OC)O/C(C)=C/C(=O)N(C)C`, the call was inactive.

For `CC1(C)CON(Cc2ccccc2Cl)C1=O`, the result was inactive.

Consider `CCN(CC)C(=O)C(C)Oc1cccc2ccccc12` (stereo not given), for which the molecule was classed as inactive.

`CCOc1cc(C(C)(C)C)ccc1C1COC(c2c(F)cccc2F)=N1` (stereo not given): the outcome was inactive.

In the case of `CC(C)(C)C(=O)C(Oc1ccc(Cl)cc1)n1cncn1` (stereo not given), the molecule was called inactive.

On to `N#Cc1c(Cl)cccc1Cl`, for which the outcome was inactive.

With `CS(=O)(=O)c1ccc(C(=O)C2C(=O)CCCC2=O)c([N+](=O)[O-])c1`, the molecule was classed as inactive.

As to `COCC(C)N(C(=O)CCl)c1c(C)csc1C` (stereo not given), the molecule was called inactive.

On to `CSC(=O)c1c(C(F)F)nc(C(F)(F)F)c(C(=O)SC)c1CC(C)C`, for which the call was inactive.

For `O=C1C2CC=CCC2C(=O)N1SC(Cl)(Cl)Cl` (stereo not given), the call was inactive.

With `COc1cc(OC)nc(NC(=O)NS(=O)(=O)c2ncccc2OCC(F)(F)F)n1`, the outcome was inactive.

For the molecule `COC(=O)NC(=S)Nc1ccccc1NC(=S)NC(=O)OC`, the molecule was called inactive.

With `Cn1c(-c2ccccc2)cc(-c2ccccc2)[n+]1C`, the molecule was called inactive.

Consider `CN/C(=N\[N+](=O)[O-])NCc1cnc(Cl)s1`, for which the molecule was classed as inactive.

As for `CCN(CC)c1nc(C)cc(OP(=S)(OC)OC)n1`, the molecule was called inactive.

For `CCC(C)n1c(=O)[nH]c(C)c(Br)c1=O` (stereo not given), the result was inactive.

For `N#CN=C1SCCN1Cc1ccc(Cl)nc1`, the molecule was classed as inactive.

With `Clc1cccc(C(Cl)(Cl)Cl)n1`, the molecule was classed as inactive.

As for `CC(C)C1(C)N=C(c2ncccc2C(=O)O)NC1=O` (stereo not given), the result was inactive.

The values are drawn from PubChem BioAssay (EPA / NIEHS).
